SMILES strings stand for the structures. Several values for one entry are separate records, joined by “and”; a condition that tells them apart may be missing. Identical values can stand only once. Results filed as inconclusive are left out. Activity calls are given as the source filed them.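 Rule for the calls, unless noted: active = compounds whose cell count with miR-34 switched on is under 0.7 times the count with it off; inactive = the rest.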

The target of assay [1] is 6-phosphogluconate dehydrogenase, decarboxylating (Homo sapiens) (UniProt P52209). Nature of the assay: inhibition of human phosphogluconate dehydrogenase – biochemical, recombinant enzyme, NADPH absorbance, primary screen (AID 1159550;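 active = at least 20% inhibition of 6-phosphogluconate dehydrogenase activity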). The conditions noted are these: recombinant 6PGD, NADPH absorbance 341 nm; at 10 µM; stronger effect = higher value.
Assay [2] is described as follows: viability loss in pontine glioma line – cell-based, SU-DIPG-XVII, MIPE5.0, CellTiter-Glo, qHTS, dose response (AID 1347060; cut-off not given, nearly all actives have AC50 up to about 26 µM). The settings on record: CellTiter-Glo ATP luminescence. Background: In ATP-based viability assays light output follows the ATP content of the culture.
A short description of assay [3]: viability loss in pontine glioma line – cell-based, SU-DIPG-XIII, MIPE4.0, CellTiter-Glo, qHTS, dose response (AID 1347061; cut-off not given, nearly all actives have AC50 up to about 37 µM;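 note: cells exposed to compound for 48 hours before readout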). The settings on record: CellTiter-Glo ATP luminescence.
Assay [4] in a line: viability loss in pontine glioma line – cell-based, JHH-DIPG-1, MIPE4.0, CellTiter-Glo, qHTS, dose response (AID 1347062; cut-off not given, nearly all actives have AC50 up to about 27 µM;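 for AC50: cells exposed to compound for two days before readout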). The conditions noted are these: JHH-DIPG-1 viability, CellTiter-Glo ATP luminescence.
Assay [5] is described as follows: viability loss in pontine glioma line – cell-based, SU-DIPG-IV, MIPE4.0, CellTiter-Glo, qHTS, dose response (AID 1347063; cut-off not given, nearly all actives have AC50 up to about 30 µM;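 note: compound exposure lasted 48 hours before the viability readout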). The settings on record: CellTiter-Glo ATP luminescence.
Assay [6] can be described thus: JHH-DIPG-1 glioma cell viability, MIPE5.0 library, CellTiter-Glo luminescence, qHTS (AID 1347067; cut-off not given, nearly all actives have AC50 up to about 26 µM;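 note: cells exposed to compound for 48 hours before readout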). The conditions noted are these: JHH-DIPG-1 glioma viability, CellTiter-Glo ATP luminescence.
Assay [7] addresses Mitogen-activated protein kinase 7 (Homo sapiens) (UniProt Q13164). Nature of the assay: Gal4-ERK5 driven luciferase induction – cell-based, HTS, primary screen (AID 1508626;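 active = luciferase signal above three times the same-plate solvent-only control wells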;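 note: luciferase driven by Gal4-ERK5 fusion binding five Gal4 sites before minimal TATA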). The settings on record: HeLa Gal4-ERK5 transactivation, 18 h, at 5 µM, stronger effect = higher value.
Assay [8] is described as follows: P. berghei load reduction in hepatocytes – cell-based, HepG2, luciferase luminescence, HepG2 viability, primary screen (AID 624349; in the data active = parasite load remaining mostly below about 12%, no sharp cut-off; inactive = mostly above about 10%;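 note: 100% = mean of DMSO negative control wells on the same plate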). The settings on record: P. berghei liver stage in HepG2, luciferase luminescence, concentration not given here; parasite load remaining: stronger effect = lower value; viability: measured here: HepG2 viability without parasites.
A short description of assay [9]: viability loss with induced miR-34 in A549 – imaging, A549 dox-inducible miR-34, nuclei and caspase counts, primary screen (AID 1347080). The settings on record: A549 miR-34 inducible, Hoechst nuclei count, 48 h.
Assay [10] is described as follows: MELAS cybrid and Rieske KO viability enhancers – cell-based, MELAS cybrids, Rieske KO mouse fibroblasts, CellTiter-Glo, primary screen (AID 1508586;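 active = mean z-score across replicates of 1.96 or higher in either the MELAS or the Rieske mutant cell line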;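 note: z relative to plate mean and SD of compound and empty wells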). The settings on record: low glucose.
A short description of assay [11]: galactose survival enhancers in mitochondrial complex I cybrids – cell-based, galactose medium, ATP luminescence, primary screen (AID 1645843;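 active = z-score of at least 1.8 in each of two replicates, scored against plate mean and spread of sample wells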;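 note: positive z means more ATP and so rescue of galactose-driven cybrid death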). The conditions noted are these: complex I mutant cybrid cells, 72 h, stronger effect = higher value.
[12] abbreviates: stronger effect = lower value, cell number ratio, induced over uninduced.
Setting [13] is: measured here: relative caspase fold change +Dox/-Dox.
[14] abbreviates: measured here: total cells with miR-34 induction, stronger effect = lower value.
Setting [15] is: measured here: total cells without miR-34 induction.
Where [16] appears, read: MELAS cybrid survival, CellTiter-Glo 48 h, stronger effect = higher value.
The mark [17] stands for this setting: Rieske KO mouse fibroblast survival, CellTiter-Glo 72 h.

6-phosphogluconate dehydrogenase, decarboxylating (Homo sapiens), sequence (P52209 whole entry, looked up): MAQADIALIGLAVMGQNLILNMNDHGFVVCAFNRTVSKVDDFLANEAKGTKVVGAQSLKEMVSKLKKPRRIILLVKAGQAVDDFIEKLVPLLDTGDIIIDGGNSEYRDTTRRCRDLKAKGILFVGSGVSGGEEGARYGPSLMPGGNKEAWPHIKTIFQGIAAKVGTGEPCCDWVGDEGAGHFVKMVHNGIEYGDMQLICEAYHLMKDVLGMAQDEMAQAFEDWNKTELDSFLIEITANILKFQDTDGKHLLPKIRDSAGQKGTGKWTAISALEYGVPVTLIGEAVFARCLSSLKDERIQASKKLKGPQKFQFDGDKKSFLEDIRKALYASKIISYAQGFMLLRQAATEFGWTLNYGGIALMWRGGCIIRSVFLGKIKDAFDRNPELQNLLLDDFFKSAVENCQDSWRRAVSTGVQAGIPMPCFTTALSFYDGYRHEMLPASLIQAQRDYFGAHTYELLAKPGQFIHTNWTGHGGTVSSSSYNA
Mitogen-activated protein kinase 7 (Homo sapiens), sequence (Q13164 whole entry, looked up, the tested form may be a part): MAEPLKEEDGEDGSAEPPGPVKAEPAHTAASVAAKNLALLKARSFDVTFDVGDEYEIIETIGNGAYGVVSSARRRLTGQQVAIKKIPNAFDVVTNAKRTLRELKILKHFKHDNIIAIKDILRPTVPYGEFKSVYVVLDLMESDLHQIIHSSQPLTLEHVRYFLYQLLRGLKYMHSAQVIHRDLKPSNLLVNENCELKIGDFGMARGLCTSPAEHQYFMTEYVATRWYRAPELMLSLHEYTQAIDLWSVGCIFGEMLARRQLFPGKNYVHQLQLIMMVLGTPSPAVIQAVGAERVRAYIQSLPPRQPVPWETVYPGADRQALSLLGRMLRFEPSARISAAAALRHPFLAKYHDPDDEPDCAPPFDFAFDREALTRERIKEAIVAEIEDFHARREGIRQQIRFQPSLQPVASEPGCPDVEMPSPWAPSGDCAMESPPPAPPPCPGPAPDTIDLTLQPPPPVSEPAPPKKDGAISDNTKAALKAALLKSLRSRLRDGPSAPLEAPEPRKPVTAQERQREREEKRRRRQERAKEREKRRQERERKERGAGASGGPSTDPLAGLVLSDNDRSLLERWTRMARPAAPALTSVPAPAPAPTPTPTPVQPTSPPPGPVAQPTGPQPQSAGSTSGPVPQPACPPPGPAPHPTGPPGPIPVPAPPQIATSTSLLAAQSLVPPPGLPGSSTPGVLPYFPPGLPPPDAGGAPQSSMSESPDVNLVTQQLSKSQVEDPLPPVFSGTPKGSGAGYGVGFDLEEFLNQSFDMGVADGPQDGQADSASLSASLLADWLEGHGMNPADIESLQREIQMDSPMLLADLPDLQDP

A word on the inhibition: it is the change of the read-out against control, counted positive when it falls. For `CC1(C)[C@@H](O)CC[C@]2(C)[C@H]3C(=O)C=C4[C@@H]5C[C@@](C)(C(=O)O)CC[C@]5(C)CC[C@@]4(C)[C@]3(C)CC[C@@H]12`, the inhibition in assay [1] was 6.1% (inactive). The result in assay [2], in assay [3], in [4], in assay [5] and in [6] was inactive. Also, the luciferase signal in [7] is 56 AU (inactive).

Broadly, the viability is a read-out of living cells in per cent, often relative to untreated cells. Usually AC50 stands for the midpoint of the concentration-response curve, whichever way the signal moves. Regarding `COc1ccc([C@@H]2CC(=O)c3c(O)cc(O[C@@H]4O[C@H](CO[C@@H]5O[C@@H](C)[C@H](O)[C@@H](O)[C@H]5O)[C@@H](O)[C@H](O)[C@H]4O)cc3O2)cc1O`, the parasite load remaining in assay [8] is 169% (inactive). The viability in [8] turned out to be 116%. Moreover, the inhibition in assay [1] was 1.33% (inactive). Also, the call in assay [2], in [5] and in assay [6] was inactive. Moreover, in assay [3], the AC50 was 14.8 µM (active). In addition, the results for the fold change in [9] (setting [12]) and in assay [9] (setting [13]) were 0.851 (inactive) and 2.5, respectively. Also, the figures for the cell count in assay [9] (setting [14]) and in [9] (setting [15]) were 8600 and 10100, respectively. The figures for the z-score in [10] (setting [16]) and in assay [10] (setting [17]) were -0.52 (inactive) and -0.165, respectively. Moreover, the luciferase signal in assay [7] was 88 AU (inactive).

On to `CC1(C)[C@@H](O[C@H]2O[C@H](C(=O)O)[C@@H](O)[C@H](O)[C@H]2O[C@@H]2O[C@H](C(=O)O)[C@@H](O)[C@H](O)[C@H]2O)CC[C@]2(C)[C@H]3C(=O)C=C4[C@@H]5C[C@@](C)(C(=O)O)CC[C@]5(C)CC[C@@]4(C)[C@]3(C)CC[C@@H]12`, for which the inhibition in assay [1] was 11% (inactive). The outcome in assay [3], in [4] and in [5] was inactive.

With `C[C@@H]1[C@H](O)[C@@H](C)/C=C/C=C/C=C/C=C/C=C/C=C/C=C/[C@H](O[C@@H]2O[C@H](C)[C@@H](O)[C@H](N)[C@@H]2O)C[C@@H]2O[C@](O)(C[C@@H](O)C[C@@H](O)[C@H](O)CC[C@@H](O)C[C@@H](O)CC(=O)O[C@H]1C)C[C@H](O)[C@H]2C(=O)O`, the parasite load remaining in assay [8] was 70.3% (inactive). Besides, the viability in assay [8] amounted to 129%. In addition, the inhibition in assay [1] is -10.9% (inactive). Also, the call in assay [2] and in assay [6] was inactive. The results for the AC50 in assay [3], in assay [4] and in assay [5] were 0.833 µM (active), 1.32 µM (active) and 6.62 µM (active), respectively. Also, the fold change in assay [9] (setting [12]) was 0.894 (inactive); in assay [9] (setting [13]), 1.05. The cell count came out at 7670 in assay [9] (setting [14]) and 8570 in assay [9] (setting [15]). The z-score is -0.838 (inactive) in [10] (setting [16]) and -0.728 in assay [10] (setting [17]). Moreover, the luciferase signal in assay [7] was 92 AU (inactive).

`COc1cccc(OC)c1OCCNCC1COc2ccccc2O1` (configuration not stated): in assay [1], the inhibition was 18.8% (inactive). In addition, the fold change in [9] (setting [12]) was 0.967 (inactive) and 0.92 (inactive); in assay [9] (setting [13]) it was 1.13 and 0.877. Moreover, the cell count was 8030 and 7680 in [9] (setting [14]); 8310 and 8340 in [9] (setting [15]). For the same compound, in assay [11], the z-score was -0.59 (inactive) and -0.815 (inactive).

Take `CC(C)C[C@H]1C(=O)N2CCC[C@H]2[C@]2(O)O[C@](NC(=O)[C@@H]3C=C4c5cccc6[nH]c(Br)c(c56)C[C@H]4N(C)C3)(C(C)C)C(=O)N12`: the parasite load remaining in assay [8] was 105% (inactive). In assay [8], the viability came out at 88.9%. For the same compound, the inhibition in assay [1] was -9.44% (inactive). Besides, the fold change in [9] (setting [12]) was 1.36 (inactive) and 1.09 (inactive); in [9] (setting [13]) it was 1.68 and 0.668. Moreover, the cell count is 5460 and 4760 in [9] (setting [14]); 4010 and 4360 in [9] (setting [15]). The z-score in [10] (setting [16]) was -0.164 (inactive); in assay [10] (setting [17]), -0.261; in assay [11], -1.32 (inactive) and -1.22 (inactive). In addition, the luciferase signal in assay [7] was 200 AU (inactive).

As for `O[C@H]1[C@H]2c3cc4c(cc3CN3CCC(=C[C@@H]1O)[C@H]23)OCO4`, the inhibition in [1] is 9.07% (inactive). In addition, the fold change in [9] (setting [12]) was 1.05 (inactive); in assay [9] (setting [13]), 1.33. Further, the results for the cell count in assay [9] (setting [14]) and in [9] (setting [15]) were 1670 and 1580, respectively.

The values are drawn from PubChem BioAssay.
